In article PMC11062922 (Nature Chemical Biology, 2023):
Like-named read-outs stand apart in the source and are kept apart here.

Assays:
Design in all cases: species or system human, MV4-11 + K-562 + COLO205 + SK-N-BE2 + OVCAR-8
ADCK3 = conditions: read-out: apparent Kd, n = 1
CLK1 = conditions: read-out: apparent Kd, compound concentrations: 100 nM and 1000 nM (sheet 'Samples'), n = 1
CLK4 = conditions: read-out: apparent Kd, compound concentrations: 100 nM and 1000 nM (sheet 'Samples'), n = 1
FER = conditions: read-out: apparent Kd; compound concentrations: 100 nM and 1000 nM (sheet 'Samples'), CATDS: 0.15534788887379899; n = 1
FES = conditions: read-out: apparent Kd; compound concentrations: 100 nM and 1000 nM (sheet 'Samples'), CATDS: 6.2151263603986602E-2; n = 1
IGF1R = conditions: read-out: apparent Kd; compound concentrations: 100 nM and 1000 nM (sheet 'Samples'), CATDS: 0.14317930106922699; n = 1
INSR = conditions: read-out: apparent Kd; compound concentrations: 100 nM and 1000 nM (sheet 'Samples'), CATDS: 0.19841534550213699; n = 1
PLK1 = conditions: read-out: apparent Kd; compound concentrations: 100 nM and 1000 nM (sheet 'Samples'), CATDS: 5.09869917251893E-2; n = 1
PRKCZ = conditions: read-out: apparent Kd; compound concentrations: 100 nM and 1000 nM (sheet 'Samples'), CATDS: 4.7711419359540999E-2; n = 1
PTK2B = conditions: read-out: apparent Kd; compound concentrations: 100 nM and 1000 nM (sheet 'Samples'), CATDS: 0.144435732024948; n = 1
PTK2 = conditions: read-out: apparent Kd; compound concentrations: 100 nM and 1000 nM (sheet 'Samples'), CATDS: 9.0293978496921806E-2; n = 1
RIPK3 = conditions: read-out: apparent Kd; compound concentrations: 100 nM and 1000 nM (sheet 'Samples'), CATDS: 4.6981822696137099E-2; n = 1
TNK1 = conditions: read-out: apparent Kd; compound concentrations: 100 nM and 1000 nM (sheet 'Samples'), CATDS: 8.1384476326193098E-2; n = 1
TTK = conditions: read-out: apparent Kd; compound concentrations: 100 nM and 1000 nM (sheet 'Samples'), CATDS: 4.6872796614934702E-2; n = 1
ADCK1 = conditions: read-out: apparent Kd; compound concentrations: 100 nM and 1000 nM (sheet 'Samples'), CATDS: 8.5431360664487602E-2; n = 1
ATM = conditions: read-out: apparent Kd; compound concentrations: 100 nM and 1000 nM (sheet 'Samples'), CATDS: 0.154535696206207; n = 1
CDC42BPG = conditions: read-out: apparent Kd; compound concentrations: 100 nM and 1000 nM (sheet 'Samples'), CATDS: 7.3873319351317801E-2; n = 1
CDKL5 = conditions: read-out: apparent Kd; compound concentrations: 100 nM and 1000 nM (sheet 'Samples'), CATDS: 0.103192047261391; n = 1
CLK2 = conditions: read-out: apparent Kd; compound concentrations: 100 nM and 1000 nM (sheet 'Samples'), CATDS: 0.42234286586488101; n = 1
PIK3CD = conditions: read-out: apparent Kd; compound concentrations: 100 nM and 1000 nM (sheet 'Samples'), CATDS: 0.16747258598029099; n = 1
PRKAG2 = conditions: read-out: apparent Kd; compound concentrations: 100 nM and 1000 nM (sheet 'Samples'), CATDS: 7.6138264702913502E-2; n = 1
AKT3 = conditions: read-out: apparent Kd, n = 1
BRAF = conditions: read-out: apparent Kd; compound concentrations:100 nM and 1000 nM (sheet 'Samples'); n = 1
NNT = conditions: read-out: apparent Kd; compound concentrations:100 nM and 1000 nM (sheet 'Samples'); n = 1
RIPK2 = conditions: read-out: apparent Kd; compound concentrations:100 nM and 1000 nM (sheet 'Samples'); n = 1
STK26 = conditions: read-out: apparent Kd; compound concentrations:100 nM and 1000 nM (sheet 'Samples'); n = 1
PIK3CB = conditions: read-out: apparent Kd; compound concentrations: 100 nM and 1000 nM (sheet 'Samples'), CATDS: 0.78583542489200198; n = 1
ADRBK1 = conditions: read-out: apparent Kd, compound concentrations: 100 nM and 1000 nM (sheet 'Samples'), n = 1
AKT1 = conditions: read-out: apparent Kd; compound concentrations: 100 nM and 1000 nM (sheet 'Samples'), CATDS: 9.2646573747736397E-2; n = 1
AKT2 = conditions: read-out: apparent Kd; compound concentrations: 100 nM and 1000 nM (sheet 'Samples'), CATDS: 0.116273813691737; n = 1
MAP2K1 = conditions: read-out: apparent Kd; compound concentrations: 100 nM and 1000 nM (sheet 'Samples'), CATDS: 9.2730141301733807E-2; n = 1
MAP2K2 = conditions: read-out: apparent Kd; compound concentrations: 100 nM and 1000 nM (sheet 'Samples'), CATDS: 9.7397505320664393E-2; n = 1
MAP4K3 = conditions: read-out: apparent Kd; compound concentrations: 100 nM and 1000 nM (sheet 'Samples'), CATDS: 0.10467989294056; n = 1
NQO1 = conditions: read-out: apparent Kd; compound concentrations: 100 nM and 1000 nM (sheet 'Samples'), CATDS: 0.121643058614981; n = 1
RIOK2 = conditions: read-out: apparent Kd; compound concentrations: 100 nM and 1000 nM (sheet 'Samples'), CATDS: 0.103588865131405; n = 1
TP53RK = conditions: read-out: apparent Kd; compound concentrations: 100 nM and 1000 nM (sheet 'Samples'), CATDS: 8.4192999566122695E-2; n = 1
[1] = compound concentrations:100 nM and 1000 nM (sheet 'Samples')

COc1cc(C)c(NC(=O)CN(C)C)cc1Nc1nc(Nc2cccc(F)c2C(N)=O)c2cc[nH]c2n1 [GSK2213727A]
potency estimated from few doses (ADCK3; compound concentrations: 100 nM and 1000 nM (sheet 'Samples'), CATDS: 5.9808730869804497E-2): 688 nM | potency estimated from few doses (CLK1; CATDS: 7.7083223058971695E-2): 335 nM | potency estimated from few doses (CLK4; CATDS: 5.4708251309819003E-2): 936 nM | potency estimated from few doses (FER): 82.7 nM | potency estimated from few doses (FES): 609 nM | potency estimated from few doses (IGF1R): 94.7 nM | potency estimated from few doses (INSR): 56.7 nM | potency estimated from few doses (PLK1): 1230 nM | potency estimated from few doses (PRKCZ): 1660 nM | potency estimated from few doses (PTK2B): 93.3 nM | potency estimated from few doses (PTK2): 231 nM | potency estimated from few doses (RIPK3): 1790 nM | potency estimated from few doses (TNK1): 293 nM | potency estimated from few doses (TTK): 1810 nM

CCOc1ccc2c(-c3ccnc(Nc4cccc(C(F)(F)F)c4)n3)cnn2n1 [GW811761X]
potency estimated from few doses (ADCK1): 1140 nM | potency estimated from few doses (ATM): 257 nM | potency estimated from few doses (CDC42BPG): 2020 nM | potency estimated from few doses (CDKL5): 644 nM | potency estimated from few doses (CLK1; CATDS: 0.10181470937503199): 667 nM | potency estimated from few doses (CLK2): 49.8 nM | potency estimated from few doses (CLK4; CATDS: 0.12045713212899201): 438 nM | potency estimated from few doses (PIK3CD): 220 nM | potency estimated from few doses (PRKAG2): 1760 nM

CN(C)CCOc1ccc(-c2nc(-c3ccc4c(c3)CC/C4=N/O)c(-c3ccncc3)[nH]2)cc1 [SB-590885_KCGS]
potency estimated from few doses (ADCK3; [1]): 1150 nM | potency estimated from few doses (AKT3; [1]): 1900 nM | potency estimated from few doses (BRAF): 88.6 nM | potency estimated from few doses (NNT): 1680 nM | potency estimated from few doses (RIPK2): 679 nM | potency estimated from few doses (STK26): 2210 nM

Cc1c(Cn2ccn3c(=O)nc(N4CCOCC4)cc23)cccc1C(F)(F)F [GSK2336394A]
potency estimated from few doses (ADCK3; compound concentrations: 100 nM and 1000 nM (sheet 'Samples'), CATDS: 0.28209603435573799): 575 nM | potency estimated from few doses (AKT3; compound concentrations: 100 nM and 1000 nM (sheet 'Samples'), CATDS: 0.239087060290751): 1030 nM | potency estimated from few doses (PIK3CB): 54.2 nM

N#Cc1c(NC(=O)c2cccc3ccccc23)sc2c1CCCC2 [GW620972X]
potency estimated from few doses (ADRBK1; CATDS: 9.9298321917506205E-2): 1570 nM | potency estimated from few doses (AKT1): 1820 nM | potency estimated from few doses (AKT2): 1170 nM | potency estimated from few doses (AKT3; compound concentrations: 100 nM and 1000 nM (sheet 'Samples'), CATDS: 9.8238280231453798E-2): 1610 nM | potency estimated from few doses (MAP2K1): 1820 nM | potency estimated from few doses (MAP2K2): 1640 nM | potency estimated from few doses (MAP4K3): 1420 nM | potency estimated from few doses (NQO1): 1080 nM | potency estimated from few doses (RIOK2): 1440 nM | potency estimated from few doses (TP53RK): 2270 nM

Nc1cccc(-c2ccc3c(N)n[nH]c3c2)n1 [GSK2192730A]
potency estimated from few doses (ADRBK1; CATDS: 1): 1750 nM
